Unmarked numbers belong to inactive results. Records with an inconclusive call do not appear. Activity calls are given as the source filed them. Unless noted, the call rests on the fitted dose curve; in most records, active means well fitted curve in the direction sought with a large enough effect in the repeat runs; inconclusive means weak or mixed curves; inactive means no such curve, though single readings can be large; an effect the other way counts as inactive or inconclusive.

Test [1] concerns the target Thyrotropin receptor (Homo sapiens) (UniProt P16473). The test can be described thus: qHTS assay to identify small molecule agonists of the thyroid stimulating hormone receptor (TSHR) signaling pathway (AID 1224843; calls by dose curve; further: nearly all actives have a fitted effect of over 45% in size; further: potency means the concentration at half of the fitted maximal effect). The essentials:
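Agonist-mode screen: TSHR HEK293 cells received test chemicals for half an hour at room temperature, then HTRF cAMP detection reagents for one hour prior to fluorescence measurement. Each chemical ran as a 15-concentration series, triplicated.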
Background: qHTS replaces the single test concentration by a dilution series.

In test [2] the target is Androgen receptor (Homo sapiens) (UniProt P10275). The test can be described thus: qHTS assay to identify small molecule agonists of the androgen receptor (AR) signaling pathway in the presence of an antagonist (AID 1259381; calls by dose curve; further: nearly all actives have a fitted effect of over 15% in size; further: potency means the concentration at half of the fitted maximal effect). The essentials:
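Plated MDA-kb2 cells (3,000/well) were pre-incubated 5hr, given nilutamide (3.0uM final) or buffer, then dosed with compounds in DMSO at 15 concentrations. Luciferase activity was quantified by luminescence after 16hr at 37C.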

Test [3] has as its target Thyrotropin receptor (Homo sapiens) (UniProt P16473). The test can be described thus: qHTS assay to identify small molecule antagonists of the thyroid stimulating hormone receptor (TSHR) signaling pathway (AID 1259385; calls by dose curve; further: nearly all actives have a fitted effect of over 20% in size; further: potency means the concentration at half of the fitted maximal effect). The essentials: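 TSHR-HEK293 cells (800/well) plated 18 h, then compounds with Ro20-1724 and TSH at 1.5 ng/mL final, 30 min at room temperature. cAMP quantified by HTRF (cAMP-d2/anti-cAMP-cryptate, 1 h); 15 concentrations in triplicate.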

The target in test [4] is Thyrotropin-releasing hormone receptor (Homo sapiens) (UniProt P34981). The test can be described thus: qHTS assay to identify small molecule antagonists of the thyrotropin-releasing hormone receptor (TRHR) signaling pathway (AID 1346877; active means well fitted inhibition curve with a large enough effect in the repeat runs, not every such curve was filed as active; further: series mostly up to about 51 µM). The essentials: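 Calcium signal in dye-loaded TRHR/HEK293 cells; compounds added 5 min before TRH (1 nM final); fluorescence monitored 3 min at 1 s steps.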
Sequence of Thyrotropin-releasing hormone receptor (Homo sapiens) (P34981 whole entry, looked up): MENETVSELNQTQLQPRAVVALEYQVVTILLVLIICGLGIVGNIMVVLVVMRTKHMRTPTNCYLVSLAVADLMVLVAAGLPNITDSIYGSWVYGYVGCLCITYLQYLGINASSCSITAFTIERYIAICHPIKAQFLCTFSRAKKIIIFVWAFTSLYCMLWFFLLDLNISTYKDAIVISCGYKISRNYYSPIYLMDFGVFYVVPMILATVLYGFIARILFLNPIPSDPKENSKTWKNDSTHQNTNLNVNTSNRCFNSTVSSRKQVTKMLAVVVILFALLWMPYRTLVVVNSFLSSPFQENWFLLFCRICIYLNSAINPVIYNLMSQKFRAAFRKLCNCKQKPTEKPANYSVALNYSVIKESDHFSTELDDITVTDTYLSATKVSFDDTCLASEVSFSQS

A short description of test [5]: qHTS assay for small molecules that induce genotoxicity in human embryonic kidney cells expressing luciferase-tagged ATAD5 (AID 651632). Further: nearly all actives have a fitted effect of over 15% in size. The procedure, abridged:
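DMSO vehicle served as the control. HEK293T reporter cells, 16 hr at 37C, then 30 min Amplite at room temperature; ATAD5 induction is measured as luciferase activity.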

Test [6] in a line: qHTS assay to test for compound auto fluorescence at 590 nm (red) in HepG2 cells (AID 720674). The procedure, abridged:
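HepG2 cells, 2,000 per well in MEM with 10% FBS, attached overnight at 37 C, then got 23 nL compound or DMSO. After 1 hr at 37 C, 5% CO2, red fluorescence was read at 540/590 nm against Rose Bengal sodium as reference.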

The nature of test [7]: qHTS assay to test for compound auto fluorescence at 460 nm (blue) in HEK293 cells (AID 720678). The essentials: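 Blue read-out at excitation 405 nm and emission 460 nm follows overnight compound exposure of HEK293 cells at 37C in 5% CO2. Activity is given as auto fluorescence equivalency to triamterene.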
The nature of test [8]: qHTS assay to test for compound auto fluorescence at 535 nm (green) in HEK293 cells (AID 720680).
Test [9] is described as follows: qHTS assay to test for compound auto fluorescence at 460 nm (blue) in HEK293 cell free culture (AID 720681). The procedure, abridged: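 Compounds were added to cell-free DMEM with 10% FBS and fluorescence read directly. The blue channel used 405 nm excitation and 460 nm emission, with triamterene as the reference fluorophore.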
The nature of test [10]: qHTS assay to test for compound auto fluorescence at 535 nm (green) in HEK293 cell free culture (AID 720682). The essentials:
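Steps: dispense DMEM/10% FBS into empty wells; pin in compound or DMSO; measure fluorescence at 485/535 nm. Values are fluorescein equivalents.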

The nature of test [11]: qHTS assay to test for compound auto fluorescence at 590 nm (red) in HEK293 cell free culture (AID 720683). The procedure, abridged: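 Cell-free wells of DMEM with 10% FBS received compound, and intrinsic fluorescence was read at excitation/emission 540/590 nm. Values expressed as equivalence to Rose Bengal sodium.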
Test [12] is described as follows: qHTS assay for identifying genotoxic compounds that show differential cytotoxicity against isogenic chicken DT40 cell lines with known DNA damage response pathways - wild type cell line (AID 743012). Further: nearly all actives have a fitted effect of over 60% in size. Further: potency means the concentration at half of the fitted maximal effect. The essentials:
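Viability of DNA repair-proficient chicken DT40 cells was assessed by CellTiter-Glo luminescence following 40 h compound exposure at 37 C/5% CO2.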

The nature of test [13]: qHTS assay for identifying genotoxic compounds that show differential cytotoxicity against isogenic chicken DT40 cell lines with known DNA damage response pathways - Rev3 mutant cell line (AID 743014). Further: nearly all actives have a fitted effect of over 55% in size. Further: potency means the concentration at half of the fitted maximal effect.
A short description of test [14]: qHTS assay for identifying genotoxic compounds that show differential cytotoxicity against isogenic chicken DT40 cell lines with known DNA damage response pathways - Rad54/Ku70 mutant cell line (AID 743015). Further: nearly all actives have a fitted effect of over 60% in size. Further: potency means the concentration at half of the fitted maximal effect.
Test [15] in a line: qHTS assay to identify small molecule antagonists of the estrogen related receptor (ERR) signaling pathway from Tox21 library (AID 1224848). Further: nearly all actives have a fitted effect of over 50% in size. Further: potency means the concentration at half of the fitted maximal effect. The essentials: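 Quantitative high-throughput format: ERR reporter cells (2,000/well) pre-incubated 6 h, treated 18 h at 37 C with compounds in DMSO alongside positive and negative controls, then read by ONE-Glo luminescence.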
Test [16] in a line: qHTS RealTime-Glo MT Cell Viability Assay in HEK293 cells - 8 hour (AID 1224887). Further: nearly all actives have a fitted effect of over 50% in size. Further: potency means the concentration at half of the fitted maximal effect. On activity change, negative = cytotoxicity: top concentration of the series differs between compounds. The essentials: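 Kinetic, non-lysing viability readout. Seed HEK293 (600/well) with reagent, incubate 5 h at 37 C/5% CO2, pin 23 nL compound in DMSO, incubate at 37 C, read luminescence at 0, 8, 16, 24, 32, 40 h.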
In test [17] the target is Estrogen receptor (Homo sapiens) (UniProt P03372). The test can be described thus: qHTS assay to identify small molecule antagonists of the estrogen receptor alpha (ER-alpha) signaling pathway using the BG1 cell line in the presence of 0.1 nM 17-beta-estradiol (AID 1259244). Further: nearly all actives have a fitted effect of over 50% in size. Further: potency means the concentration at half of the fitted maximal effect. The essentials:
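Luciferase signal from VM7Luc4E2 ERE-reporter cells, co-dosed with test compound and 0.1 nM final 17beta-estradiol for 22 h, read with ONE-Glo.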

For test [18], the target named is Estrogen receptor beta (Homo sapiens) (UniProt Q92731). As to the kind of experiment: qHTS assay to identify small molecule agonists of the estrogen receptor beta (ER-beta) signaling pathway (AID 1259377; active means well fitted activation curve with a large enough effect in the signal ratio in the repeat runs, not every such curve was filed as active; the % refers to the signal ratio). The procedure, abridged: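 A UAS-controlled beta-lactamase reporter in ER-beta-UAS-bla HEK293T cells reports receptor activation. Compounds act for 16 hr at 37C in 2% charcoal-stripped serum, and a FRET substrate is read by fluorescence after 2 hours.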
Sequence of Estrogen receptor beta (Homo sapiens) (Q92731 whole entry, looked up): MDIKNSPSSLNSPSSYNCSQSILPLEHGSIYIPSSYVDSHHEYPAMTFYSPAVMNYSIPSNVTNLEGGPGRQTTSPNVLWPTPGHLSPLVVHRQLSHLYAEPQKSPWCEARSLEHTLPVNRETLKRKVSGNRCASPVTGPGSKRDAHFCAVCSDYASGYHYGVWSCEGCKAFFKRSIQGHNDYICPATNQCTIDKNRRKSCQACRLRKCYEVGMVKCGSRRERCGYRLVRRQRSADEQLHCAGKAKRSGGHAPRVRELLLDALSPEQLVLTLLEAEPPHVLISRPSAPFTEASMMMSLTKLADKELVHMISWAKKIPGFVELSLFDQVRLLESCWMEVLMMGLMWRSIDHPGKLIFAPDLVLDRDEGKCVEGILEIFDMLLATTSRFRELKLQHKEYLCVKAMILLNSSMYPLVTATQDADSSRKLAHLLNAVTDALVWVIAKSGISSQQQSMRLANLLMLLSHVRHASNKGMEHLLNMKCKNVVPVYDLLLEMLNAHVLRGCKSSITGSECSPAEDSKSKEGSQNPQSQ

The target of test [19] is Progesterone receptor (Homo sapiens) (UniProt P06401). As to the kind of experiment: qHTS assay to identify small molecule agonists of the progesterone receptor (PR) signaling pathway (AID 1346784; calls by dose curve; further: nearly all actives have a fitted effect of over 30% in size). The essentials:
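Agonist mode, quantitative HTS format in a HEK 293T line expressing a UAS-controlled beta-lactamase reporter; 16 hr compound exposure at 37C in 2% charcoal-stripped FBS, then LiveBLAzer B/G FRET fluorescence.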

Test [20] is described as follows: qHTS assay to identify small molecule agonists of the progesterone receptor (PR) signaling pathway - cell viability counter screen (AID 1346799; calls by dose curve; further: nearly all actives have a fitted effect of over 45% in size; further: potency means the concentration at half of the fitted maximal effect). The procedure, abridged: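 Counter screen for cytotoxicity: compound-treated PR-UAS-bla HEK293T cells (16 hr, 37C, 5% CO2) were assayed with CellTiter-Glo, luminescence measured after 30 min at room temperature.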
On the % scale 0 is the no-effect control and ±100 the full control effect.

Sequence of Progesterone receptor (Homo sapiens) (P06401 whole entry, looked up): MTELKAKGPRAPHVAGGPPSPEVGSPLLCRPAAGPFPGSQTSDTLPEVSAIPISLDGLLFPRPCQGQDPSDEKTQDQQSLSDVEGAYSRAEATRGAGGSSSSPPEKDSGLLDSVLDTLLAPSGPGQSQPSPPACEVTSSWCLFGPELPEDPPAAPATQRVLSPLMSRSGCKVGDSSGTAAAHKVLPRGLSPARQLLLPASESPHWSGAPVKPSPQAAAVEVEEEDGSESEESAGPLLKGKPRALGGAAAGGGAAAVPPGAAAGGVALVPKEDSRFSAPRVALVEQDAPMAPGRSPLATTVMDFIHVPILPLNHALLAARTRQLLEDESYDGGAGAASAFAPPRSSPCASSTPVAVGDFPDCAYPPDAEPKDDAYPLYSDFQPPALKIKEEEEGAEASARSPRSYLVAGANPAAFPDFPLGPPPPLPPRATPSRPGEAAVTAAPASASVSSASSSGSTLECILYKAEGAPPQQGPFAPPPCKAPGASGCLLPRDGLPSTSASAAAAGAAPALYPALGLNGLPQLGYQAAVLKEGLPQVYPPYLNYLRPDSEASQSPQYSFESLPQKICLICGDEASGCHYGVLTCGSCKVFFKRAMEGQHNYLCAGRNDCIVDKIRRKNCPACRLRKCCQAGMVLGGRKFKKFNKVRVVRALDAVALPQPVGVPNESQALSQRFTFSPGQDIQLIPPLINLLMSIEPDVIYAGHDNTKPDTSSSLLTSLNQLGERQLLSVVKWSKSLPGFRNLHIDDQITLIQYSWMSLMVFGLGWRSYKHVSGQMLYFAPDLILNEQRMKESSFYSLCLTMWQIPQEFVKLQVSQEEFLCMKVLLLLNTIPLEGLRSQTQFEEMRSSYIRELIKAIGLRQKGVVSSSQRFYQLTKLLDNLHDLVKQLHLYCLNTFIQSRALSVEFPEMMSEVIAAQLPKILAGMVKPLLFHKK
Sequence of Androgen receptor (Homo sapiens) (P10275 whole entry, looked up): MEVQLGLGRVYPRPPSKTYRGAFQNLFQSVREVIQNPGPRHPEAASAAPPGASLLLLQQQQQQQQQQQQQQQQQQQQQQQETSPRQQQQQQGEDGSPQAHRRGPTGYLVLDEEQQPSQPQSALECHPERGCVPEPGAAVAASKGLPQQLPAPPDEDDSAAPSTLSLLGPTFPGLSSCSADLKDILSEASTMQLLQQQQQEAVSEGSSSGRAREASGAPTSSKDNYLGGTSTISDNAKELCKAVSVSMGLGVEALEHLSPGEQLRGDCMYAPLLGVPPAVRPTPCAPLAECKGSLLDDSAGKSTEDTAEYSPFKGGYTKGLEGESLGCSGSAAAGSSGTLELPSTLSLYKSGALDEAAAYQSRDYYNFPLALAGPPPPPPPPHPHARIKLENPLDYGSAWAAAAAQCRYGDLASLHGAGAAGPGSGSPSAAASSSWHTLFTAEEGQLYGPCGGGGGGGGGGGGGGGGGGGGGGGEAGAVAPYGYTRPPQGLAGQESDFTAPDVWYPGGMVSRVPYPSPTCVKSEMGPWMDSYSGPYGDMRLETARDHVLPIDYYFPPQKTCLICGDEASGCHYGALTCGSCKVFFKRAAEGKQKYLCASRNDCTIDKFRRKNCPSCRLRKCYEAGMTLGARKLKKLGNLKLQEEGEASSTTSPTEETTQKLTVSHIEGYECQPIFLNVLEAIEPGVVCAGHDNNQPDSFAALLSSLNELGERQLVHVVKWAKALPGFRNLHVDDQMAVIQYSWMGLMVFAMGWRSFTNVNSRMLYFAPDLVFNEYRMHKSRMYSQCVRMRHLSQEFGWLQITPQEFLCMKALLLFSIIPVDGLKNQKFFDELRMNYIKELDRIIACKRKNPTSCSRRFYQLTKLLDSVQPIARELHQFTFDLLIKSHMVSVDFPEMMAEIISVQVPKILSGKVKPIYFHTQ
Sequence of Thyrotropin receptor (Homo sapiens) (P16473 whole entry, looked up): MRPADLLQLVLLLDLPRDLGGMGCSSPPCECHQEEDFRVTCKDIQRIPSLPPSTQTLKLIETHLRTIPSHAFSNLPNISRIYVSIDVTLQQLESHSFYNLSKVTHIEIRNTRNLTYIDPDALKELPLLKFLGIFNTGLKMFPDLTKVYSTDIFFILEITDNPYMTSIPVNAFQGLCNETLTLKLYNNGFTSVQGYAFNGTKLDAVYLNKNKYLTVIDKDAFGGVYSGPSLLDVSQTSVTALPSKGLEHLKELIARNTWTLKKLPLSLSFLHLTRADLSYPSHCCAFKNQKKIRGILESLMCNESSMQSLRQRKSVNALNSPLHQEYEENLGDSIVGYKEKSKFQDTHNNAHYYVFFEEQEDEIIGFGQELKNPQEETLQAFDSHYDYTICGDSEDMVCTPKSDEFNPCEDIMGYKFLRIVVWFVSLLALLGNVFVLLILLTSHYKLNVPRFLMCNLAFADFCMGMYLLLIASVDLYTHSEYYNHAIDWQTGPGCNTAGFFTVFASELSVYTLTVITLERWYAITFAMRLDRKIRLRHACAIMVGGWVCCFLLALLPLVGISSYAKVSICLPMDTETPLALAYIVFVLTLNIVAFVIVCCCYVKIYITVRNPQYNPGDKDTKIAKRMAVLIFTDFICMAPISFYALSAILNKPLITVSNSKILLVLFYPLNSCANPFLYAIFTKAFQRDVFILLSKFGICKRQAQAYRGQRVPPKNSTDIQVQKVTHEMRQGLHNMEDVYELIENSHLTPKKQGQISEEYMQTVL
Sequence of Estrogen receptor (Homo sapiens) (P03372 whole entry, looked up): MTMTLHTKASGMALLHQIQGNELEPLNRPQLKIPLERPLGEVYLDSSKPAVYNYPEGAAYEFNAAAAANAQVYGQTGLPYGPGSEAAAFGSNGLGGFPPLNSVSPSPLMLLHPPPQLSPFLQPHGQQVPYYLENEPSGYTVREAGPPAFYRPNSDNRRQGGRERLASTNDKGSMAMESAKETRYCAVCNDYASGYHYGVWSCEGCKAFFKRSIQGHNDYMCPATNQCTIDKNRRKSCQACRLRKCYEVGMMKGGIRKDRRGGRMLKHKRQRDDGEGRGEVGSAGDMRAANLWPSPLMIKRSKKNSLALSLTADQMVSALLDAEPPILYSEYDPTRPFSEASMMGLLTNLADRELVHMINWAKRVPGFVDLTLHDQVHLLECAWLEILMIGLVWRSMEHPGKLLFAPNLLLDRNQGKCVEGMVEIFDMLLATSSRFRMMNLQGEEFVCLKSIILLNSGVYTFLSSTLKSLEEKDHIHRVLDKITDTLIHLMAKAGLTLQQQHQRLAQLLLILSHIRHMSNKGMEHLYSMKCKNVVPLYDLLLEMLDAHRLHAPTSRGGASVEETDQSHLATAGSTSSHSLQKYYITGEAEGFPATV

As for `OC(Cc1ccccc1Cl)(Cn1[nH]cnc1=S)C1(Cl)CC1` (stereo not drawn), the Potency entry in test [1], in test [2] and in [3] was “inactive” throughout. The call in [4] was inactive.
For the molecule `Cc1nnc2n1-c1sc(CCc3ccc(CC(C)C)cc3)cc1C(c1ccccc1Cl)=NC2C` (stereo not drawn), the Potency result in test [5], in test [7], in test [8], in test [9], in test [10] and in test [3] was “inactive” in each case. For the same molecule, the molecule was called inactive in test [6], in [11], in test [18] and in test [4]. Besides, the Potency is 11.9 µM (active) in test [12]; 16.8 µM (active) in test [13]; 13.3 µM (active) in [14]; 18.8 µM (active) in test [1]; 9.44 µM (active) in [15]; 21.3 µM (active) in test [16]. Also, the Potency in test [17] is 29.8 µM (active).
Regarding `C=CC(=O)OCCCC`, the Potency entry in test [3] was “inactive”.
Consider `CCN(CC)C(=O)Cl`, for which the Potency entry in [1], in test [15], in test [16], in [17], in test [2] and in test [3] was “inactive” in each case. Further, the Potency result in [20] is “inactive”. Further, the result in [18], in test [19] and in test [4] was inactive.
Regarding `Nc1ccc([N+](=O)[O-])cc1`, the Potency entry in [7], in test [9] and in [10] was “inactive” throughout. Moreover, the Potency in [12] was 13.7 µM (active); in [13], 13.3 µM (active); in test [14], 14.1 µM (active); in test [15], 7.7 µM (active); in test [16], 21.9 µM (active); in test [2] it was 61.1 µM (active). Also, in [20], the Potency was 7.7 µM (active).
For `O=[N+]([O-])c1c(Cl)c(Cl)cc(Cl)c1Cl`, the Potency result in [5], in [7], in [8], in [9], in test [10] and in test [15] was “inactive” in each case. Moreover, the Potency result in test [17] was “inactive”. The molecule was classed as inactive in test [6], in [11] and in test [19].
On to `ClC(Cl)=C(c1ccc(Cl)cc1)c1ccccc1Cl`, for which the Potency entry in test [1], in [17], in test [2] and in test [20] was “inactive” each time. Besides, the molecule was called inactive in test [18], in [19] and in [4].
For `Cc1cc(C(C)(C)c2ccc(O)c(C)c2)ccc1O`, the Potency result in test [5], in test [7], in [8], in test [9], in test [10] and in [12] was “inactive” each time. Besides, the Potency entry in [13], in [2] and in test [3] was “inactive” in each case. The result in [6], in test [11] and in test [19] was inactive. Besides, the Potency in test [1] was 46.2 µM (active); in [15], 26 µM (active); in test [16], 23.4 µM (active).
For the molecule `Cc1ccc(N(SC(F)(Cl)Cl)S(=O)(=O)N(C)C)cc1`, the Potency entry in test [5], in test [7], in [8], in test [9], in [2] and in [20] was “inactive” in each case. In addition, the molecule was called inactive in test [6], in test [11] and in test [18]. The Potency was 0.122 µM (active) in [12]; 0.122 µM (active) in test [13]; 0.137 µM (active) in [14]; 24.3 µM (active) in test [15]; 12.3 µM (active) in test [16]; 61.1 µM (active) in test [3].
Take `COc1cc(OC)c(OC)cc1C=O`: the Potency result in test [5], in test [7], in [8], in [9], in test [10] and in test [1] was “inactive” each time. For the same molecule, the Potency entry in test [16] and in test [2] was “inactive” in each case. Also, the outcome in test [6], in [11] and in test [4] was inactive. Besides, the Potency in [13] is 34.3 µM (active); in test [15], 18.7 µM (active); in [17] it was 59.3 µM (active).
On to `O=C(c1ccccc1)C(Cl)Cl`, for which the Potency result in test [17], in test [2] and in [20] was “inactive” in each case. Also, the result in [18] and in test [4] was inactive.
For the molecule `CNC(=O)Oc1cc(C)c(SC)c(C)c1`, the Potency result in test [1], in test [3] and in [20] was “inactive” throughout. Moreover, in [2], the Potency is 12.2 µM (active). For the same molecule, the call in test [19] and in test [4] was inactive.
As to `c1ccc2c(c1)Sc1ccccc1N2CC1CN2CCC1CC2` (stereo not drawn), the Potency result in [5], in test [8], in test [9] and in test [10] was “inactive” in each case. Also, the molecule was classed as inactive in test [6] and in [11]. For the same molecule, the Potency was 5.96 µM (active) in test [12], 11.9 µM (active) in [13], 8.41 µM (active) in [14] and 13.3 µM (active) in test [20].
As for `Cc1ccc2nc3sc(=O)sc3nc2c1`, the activation in [1] is -7.09% [at 19 µM]; in [19], 0.875% [at 19 µM]. Besides, the results for the activity change, negative = cytotoxicity in [16] and in [20] were 4.11% [at 15.8 µM] and -2.84% [at 19 µM], respectively. Further, the activity change, negative = inhibition in [17] is -0.302% [at 19 µM]; in [3] it was 2.89% [at 19 µM]. The activity, negative = inhibition in test [4] was 3.17% [at 10.5 µM].
On to `C[C@]12CC[C@@H](O)C[C@@H]1CC[C@@H]1[C@@H]2CC[C@]2(C)C(=O)CC[C@@H]12`, for which the result in test [19] was inactive. In addition, the Potency in [20] was 68.6 µM (active).
Regarding `O=C1C(I)=CC(=C(c2cc(I)c(O)c(I)c2)c2ccccc2C(=O)O)C=C1I`, the Potency result in [5], in [7], in test [9], in [12], in test [13] and in test [14] was “inactive” in each case. Besides, the Potency result in test [1], in test [16], in test [17] and in test [3] was “inactive” each time. The call in test [11] and in [19] was inactive.
Take `OCC(c1ccc(Cl)cc1)c1ccc(Cl)cc1`: the Potency entry in [5], in test [7], in test [8], in test [9], in test [3] and in test [20] was “inactive” in each case. Also, the result in test [6], in test [18] and in test [4] was inactive. In addition, the Potency in test [12] is 13.7 µM (active); in [13], 1.93 µM (active); in test [14] it was 15.4 µM (active); in test [16] it was 34.7 µM (active).

The record behind these values is PubChem BioAssay (Tox21).
